Results taken from PubChem BioAssay (NCATS).
Inconclusive results are not listed. A call without a number means that no potency is given here. The source made the active and inactive calls. The call rests on the fitted dose curve; in most records, active means well fitted inhibition curve with a large enough effect; inconclusive means small, poorly fitted or top-dose-only effect; inactive means flat fitted curve, though single readings scatter.

System: GB4
Experiment: qHTS profiling for inhibitors of Plasmodium falciparum proliferation (AID 504749); further: nearly all actives have a fitted effect of over 60% in size
Details: P. falciparum in erythrocytes, SYBR Green DNA, 72 h; series mostly up to 28.7 µM
In short: (§1)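 Each compound contacts P. falciparum-infected red blood cells for 72 h at 37 C; lysis buffer (Tris, EDTA, saponin, Triton X, SYBR Green I) is added and fluorescence measured next morning; values normalized to controls.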
Potency means the concentration at half of the fitted maximal effect.

Structure (SMILES) | Potency
O=[N+]([O-])c1ccccc1 | inactive
O=C1CC[C@@]2(O)C3Cc4ccc(O)c5c4C2(CCN3CC2CC2)[C@H]1O5 (stereo partly specified) | inactive
O=C/C=C/c1ccccc1 | inactive
c1csc(C2(N3CCCCC3)CCCCC2)c1 | inactive
c1ccc(C2(N3CCCC3)CCCCC2)cc1 | 12 µM (active)
[Cl-].[Cl-].[Hg+2] | 4.78 µM (active)
CCC1(CC)C(=O)NC(=O)N(C)C1=O | inactive
CCC1C(C)=NN=C(c2ccc(OC)c(OC)c2)c2cc(OC)c(OC)cc21 (stereo unspecified) | inactive
N#CC(C#N)=Cc1cc(O)c(O)c(O)c1 | 10.7 µM (active)
Oc1cccc[c]1[Hg][Cl] | 4.26 µM (active)
ClC1C(Cl)C(Cl)C(Cl)C(Cl)C1Cl (stereo unspecified) | inactive
CCCCCCCCCC(=O)O[C@H]1CC[C@H]2[C@@H]3CCC4=CC(=O)CC[C@]4(C)[C@H]3CC[C@]12C | inactive
CCC1(c2ccccc2)C(=O)NC(=O)N(C(=O)c2ccccc2)C1=O (stereo unspecified) | inactive
O=C1CN=C(c2ccccc2)c2cc(Cl)ccc2N1CC1CC1 | inactive
CC(C)Nc1ccc(Nc2ccccc2)cc1 | 5.36 µM (active)
CNC(=O)Oc1ccccc1C(=O)Nc1ccccc1 | 15.1 µM (active)
CN1CCCC(=C(c2cccs2)c2cccs2)C1 | 8.49 µM (active)

System: HB3
Experiment: as above
Details: P. falciparum in erythrocytes, SYBR Green DNA, 72 h; series mostly up to 28.7 µM
In short: as §1

Structure (SMILES) | Potency
O=[N+]([O-])c1ccccc1 | inactive
O=C1CC[C@@]2(O)C3Cc4ccc(O)c5c4C2(CCN3CC2CC2)[C@H]1O5 (stereo partly specified) | inactive
O=C/C=C/c1ccccc1 | inactive
CCNC(C)Cc1cccc(C(F)(F)F)c1 (stereo unspecified) | inactive
CCOP(=O)(OCC)O/C(=C/Cl)c1ccc(Cl)cc1Cl | inactive
c1csc(C2(N3CCCCC3)CCCCC2)c1 | inactive
CCN(CC)C(=O)/C(Cl)=C(\C)OP(=O)(OC)OC | inactive
[Cl-].[Cl-].[Hg+2] | inactive
CCC1(CC)C(=O)NC(=O)N(C)C1=O | inactive
c1cc2c(c(NC3=NCCN3)c1)CCCC2 | inactive
CCC1C(C)=NN=C(c2ccc(OC)c(OC)c2)c2cc(OC)c(OC)cc21 (stereo unspecified) | inactive
CCC(=O)O[C@@](Cc1ccccc1)(c1ccccc1)[C@@H](C)CN(C)C | inactive
N#CC(C#N)=Cc1cc(O)c(O)c(O)c1 | 8.91 µM (active)
C=CCC1(C(C)CCC)C(=O)N=C(S)NC1=O (stereo unspecified) | inactive
Oc1cccc[c]1[Hg][Cl] | 10 µM (active)
C[C@H]1CCC[C@H](O)CCCCCc2cc(O)cc(O)c2C(=O)O1 | inactive
ClC1C(Cl)C(Cl)C(Cl)C(Cl)C1Cl (stereo unspecified) | inactive

Structure (SMILES) | Potency
CCC1(c2ccccc2)C(=O)NC(=O)N(C)C1=O (stereo unspecified) | 11.2 µM (active)
CCCCCCCCCC(=O)O[C@H]1CC[C@H]2[C@@H]3CCC4=CC(=O)CC[C@]4(C)[C@H]3CC[C@]12C | inactive
CCC1(c2ccccc2)C(=O)NC(=O)N(C(=O)c2ccccc2)C1=O (stereo unspecified) | inactive
COc1ccc2c(c1OC)C(=O)OC2C1c2cc3c(cc2CCN1C)OCO3 (stereo unspecified) | inactive
C=CCN=C=S | inactive
OC(c1ccccc1)(c1ccccc1)C1CN2CCC1CC2 (stereo unspecified) | inactive
CCOc1ccc2c3c1O[C@H]1[C@@H](O)C=C[C@H]4[C@@H](C2)N(C)CC[C@@]341 | inactive
Cc1sc2ccccc2c1CC1=NCCN1 | inactive
O=C1CN=C(c2ccccc2)c2cc(Cl)ccc2N1CC1CC1 | inactive
CNC(=O)Oc1ccccc1C(=O)Nc1ccccc1 | inactive
O=c1c2ccccc2[se]n1-c1ccccc1 | inactive
CC12NC(Cc3ccccc31)c1ccccc12 (stereo unspecified) | inactive
c1ccc2cc(CC3=NCCN3)ccc2c1 | inactive
CCCN1CCCC2Cc3[nH]ncc3CC21 (stereo unspecified) | inactive
Oc1cc(Cl)c(Cl)cc1Cl | inactive
CN1CCCC(=C(c2cccs2)c2cccs2)C1 | inactive
CN1[C@@H]2CC[C@H]1CC(OC1c3ccccc3CCc3ccccc31)C2 (stereo partly specified) | inactive

System: ICS
Experiment: as above
Details: P. falciparum in erythrocytes, SYBR Green DNA, 72 h; series mostly up to 28.7 µM
In short: as §1

Structure (SMILES) | Potency
O=[N+]([O-])c1ccccc1 | inactive
O=C1CC[C@@]2(O)C3Cc4ccc(O)c5c4C2(CCN3CC2CC2)[C@H]1O5 (stereo partly specified) | inactive
O=C/C=C/c1ccccc1 | inactive
CCNC(C)Cc1cccc(C(F)(F)F)c1 (stereo unspecified) | inactive
c1csc(C2(N3CCCCC3)CCCCC2)c1 | inactive
CCN(CC)C(=O)/C(Cl)=C(\C)OP(=O)(OC)OC | inactive
[Cl-].[Cl-].[Hg+2] | 12.6 µM (active)
CCC1(CC)C(=O)NC(=O)N(C)C1=O | inactive
CCC1C(C)=NN=C(c2ccc(OC)c(OC)c2)c2cc(OC)c(OC)cc21 (stereo unspecified) | 8.91 µM (active)
N#CC(C#N)=Cc1cc(O)c(O)c(O)c1 | 2.82 µM (active)
C=CCC1(C(C)CCC)C(=O)N=C(S)NC1=O (stereo unspecified) | inactive
F/C(COc1ccc2c(c1)[nH]c1ccccc12)=C1/CN2CCC1CC2 | 3.55 µM (active)
Oc1cccc[c]1[Hg][Cl] | 5.01 µM (active)
ClC1C(Cl)C(Cl)C(Cl)C(Cl)C1Cl (stereo unspecified) | inactive
CCC1(c2ccccc2)C(=O)NC(=O)N(C)C1=O (stereo unspecified) | 3.98 µM (active)
CCC1(c2ccccc2)C(=O)NC(=O)N(C(=O)c2ccccc2)C1=O (stereo unspecified) | inactive
COc1ccc2c(c1OC)C(=O)OC2C1c2cc3c(cc2CCN1C)OCO3 (stereo unspecified) | inactive
C=CCN=C=S | inactive
CCOc1ccc2c3c1O[C@H]1[C@@H](O)C=C[C@H]4[C@@H](C2)N(C)CC[C@@]341 | inactive
Cc1sc2ccccc2c1CC1=NCCN1 | inactive
CC(C)Nc1ccc(Nc2ccccc2)cc1 | 7.08 µM (active)
CNC(=O)Oc1ccccc1C(=O)Nc1ccccc1 | 12.6 µM (active)
c1ccc2cc(CC3=NCCN3)ccc2c1 | inactive
C[C@@H](Cc1ccccc1)NCCC(c1ccccc1)c1ccccc1 | 3.16 µM (active)
CCCN1CCCC2Cc3[nH]ncc3CC21 (stereo unspecified) | inactive
